Target: FKTN
Assay: pooled miR-30 sensor sort-seq; sequence = guide strand
Conditions: shRNA
Also: reference of the scale not given here.

Row | Sequence | sensor-assay potency score (higher = more potent)
1 | TAGACAAGTTCCACTGCTCAGC | -0.942
2 | TTTCCTGTCAATGTGTTCTTTA | -0.407
3 | TTTGCAGATATAGTGCAGGGGG | -0.241
4 | TAAACCTAGAGTGTGGTACTTC | 0.175
5 | TAGAGTGTGGTACTTCTTCTAC | -0.462
6 | TTCCAAGCTGTCTTCTACCTTC | -0.104
7 | TTTAAGTCTCAAGTGGCCGTGC | 0.148
8 | TACTTCTTCTACAAAGTGCATT | -0.78
9 | TATCAGATTTGTAATCTTGTAT | 0.319
10 | TGCATTGTCGATACCATCCTAG | -0.739
11 | TTGTTTAATGTTTTCGCTGCTA | 0.0989
12 | TTGCATTGTCGATACCATCCTA | -0.0659
13 | TTTGACTTGTTCAAAGTTCTTA | 0.733
14 | TTGACTTGTTCAAAGTTCTTAT | -0.62
15 | TTGCATTGTGAAGTAGAGCCAT | 0.152
16 | TGCATTGTGAAGTAGAGCCATG | -1.03
17 | TTTTACATCATCTTTTCCCTGG | 0.348
18 | TTTTAAACAGTTATCTACCTTT | 0.405
19 | TCCATCAACAGTAACTTGCTGT | -0.268
